The values below come from article PMC11062922 (Nature Chemical Biology, 2023).

Molecules are shown by their SMILES. Read-outs that look alike come from different tables or passages of the source.

Holding throughout (set-up): species or system human, MV4-11 + K-562 + COLO205 + SK-N-BE2 + OVCAR-8
The subject of one experiment is ACVR1B. The note with it: read-out: apparent Kd, n = 1.
For another experiment, the system named is CIT. To be noted: read-out: apparent Kd; compound concentrations: 100 nM and 1000 nM (sheet 'Samples'), CATDS: 6.8145894715466407E-2; n = 1.
In the next experiment the test system is CSNK1A1. The note with it: read-out: apparent Kd, n = 1.
The test system of another experiment is CSNK1D. To be noted: read-out: apparent Kd, n = 1.
In a further experiment the test system is CSNK1E. To be noted: read-out: apparent Kd, n = 1.
For the next experiment, the system named is T1, DJA1.
T1 construct: gene DNAJA1
The note with it: read-out: apparent Kd; compound concentrations: 100 nM and 1000 nM (sheet 'Samples'), CATDS: 6.7999729986940594E-2; n = 1.

The subject of another experiment is GAK. The note with it: read-out: apparent Kd, n = 1.
The subject of a further experiment is MAPK10. To be noted: read-out: apparent Kd, compound concentrations: 100 nM and 1000 nM (sheet 'Samples'), n = 1.
The test system of the next experiment is MAPK14. To be noted: read-out: apparent Kd, compound concentrations: 100 nM and 1000 nM (sheet 'Samples'), n = 1.
For the next experiment, the system named is MAPK9. To be noted: read-out: apparent Kd, compound concentrations: 100 nM and 1000 nM (sheet 'Samples'), n = 1.
The test system of the next experiment is MAPKAPK2. To be noted: read-out: apparent Kd, n = 1.
Another experiment has as its system PKN3. To be noted: read-out: apparent Kd, compound concentrations: 100 nM and 1000 nM (sheet 'Samples'), n = 1.
Another experiment has as its system PRKCQ. The note with it: read-out: apparent Kd; compound concentrations: 100 nM and 1000 nM (sheet 'Samples'), CATDS: 6.9749841239759497E-2; n = 1.
The test system of another experiment is TGFBR1. The note with it: read-out: apparent Kd, n = 1.
In another experiment the test system is ACVR2B. The note with it: read-out: apparent Kd, n = 1.
Another experiment concerns PRKD2. The note with it: read-out: apparent Kd, n = 1.
The test system of the next experiment is TGFBR2. The note with it: read-out: apparent Kd; compound concentrations:100 nM and 1000 nM (sheet 'Samples'); n = 1.
A further experiment concerns TNIK. To be noted: read-out: apparent Kd; compound concentrations:100 nM and 1000 nM (sheet 'Samples'); n = 1.
Another experiment concerns DDR1. To be noted: read-out: apparent Kd; compound concentrations: 100 nM and 1000 nM (sheet 'Samples'), CATDS: 5.25374061654219E-2; n = 1.
In the next experiment the test system is DDR2. To be noted: read-out: apparent Kd; compound concentrations: 100 nM and 1000 nM (sheet 'Samples'), CATDS: 4.2392371826783903E-2; n = 1.
The subject of the next experiment is MAPK8. To be noted: read-out: apparent Kd; compound concentrations: 100 nM and 1000 nM (sheet 'Samples'), CATDS: 3.7066716076187299E-2; n = 1.
The test system of another experiment is PRKD3. To be noted: read-out: apparent Kd; compound concentrations: 100 nM and 1000 nM (sheet 'Samples'), CATDS: 4.4266829697393303E-2; n = 1.
The subject of another experiment is RIPK2. To be noted: read-out: apparent Kd; compound concentrations: 100 nM and 1000 nM (sheet 'Samples'), CATDS: 5.33565185229085E-2; n = 1.
Where [1] appears, read: compound concentrations:100 nM and 1000 nM (sheet 'Samples').

As for `Fc1ccc(-c2nn3ccccc3c2-c2ccncc2)cc1` [GW434756X], the potency estimated from few doses in the experiment with ACVR1B (compound concentrations: 100 nM and 1000 nM (sheet 'Samples'), CATDS: 6.8235886805588605E-2) was 1230 nM; in the experiment with CIT it was 1230 nM; with CSNK1A1 (compound concentrations: 100 nM and 1000 nM (sheet 'Samples'), CATDS: 7.0903830983545899E-2) it was 1120 nM; in the experiment on CSNK1D (compound concentrations: 100 nM and 1000 nM (sheet 'Samples'), CATDS: 0.180022890791455) it was 233 nM; in the experiment with CSNK1E (compound concentrations: 100 nM and 1000 nM (sheet 'Samples'), CATDS: 9.3100036539018993E-2), 644 nM; with DJA1, 1240 nM. Moreover, the potency estimated from few doses with GAK (compound concentrations: 100 nM and 1000 nM (sheet 'Samples'), CATDS: 6.3982915513231806E-2) was 1440 nM; with MAPK10 (CATDS: 7.0993589128773599E-2), 1120 nM; with MAPK14 (CATDS: 8.8352679979738905E-2) it was 709 nM; in the experiment with MAPK9 (CATDS: 6.4345745846517005E-2), 1420 nM; with MAPKAPK2 (compound concentrations: 100 nM and 1000 nM (sheet 'Samples'), CATDS: 0.114976727477382) it was 449 nM; with PKN3 (CATDS: 6.6861054791119798E-2), 1290 nM. Besides, the potency estimated from few doses with PRKCQ is 1160 nM.

As to `Nc1nccc(-c2c(-c3ccc(F)cc3)nn3cc(C(F)(F)F)ccc23)n1` [GW568326X], the potency estimated from few doses in the experiment with ACVR1B (compound concentrations: 100 nM and 1000 nM (sheet 'Samples'), CATDS: 0.37925228743827699) is 526 nM; in the experiment on CSNK1D (compound concentrations: 100 nM and 1000 nM (sheet 'Samples'), CATDS: 0.232202944333886) it was 1310 nM; in the experiment with MAPK14 (CATDS: 0.251383978494441), 1100 nM; in the experiment with TGFBR1 (compound concentrations: 100 nM and 1000 nM (sheet 'Samples'), CATDS: 0.196901676551059), 2000 nM.

`c1ccc(-c2n[nH]cc2-c2ccnc3ccccc23)nc1` [GW271431X]: the potency estimated from few doses was 18.8 nM in the experiment on ACVR1B (setting [1]); 555 nM with ACVR2B (setting [1]); 628 nM with CSNK1A1 (setting [1]); 398 nM with CSNK1D (setting [1]); 712 nM with CSNK1E (setting [1]); 465 nM in the experiment with GAK (setting [1]). In addition, the potency estimated from few doses is 1680 nM in the experiment with MAPKAPK2 (setting [1]); 1430 nM in the experiment with PRKD2 (setting [1]); 9.71 nM in the experiment on TGFBR1 (setting [1]); 113 nM in the experiment with TGFBR2; 1380 nM in the experiment on TNIK.

Consider `Cc1ccc2c(-c3ccnc(Nc4ccccc4)n3)c(-c3ccc(F)cc3)nn2n1` [GW833373X], for which the potency estimated from few doses in the experiment with ACVR1B (compound concentrations: 100 nM and 1000 nM (sheet 'Samples'), CATDS: 8.2410499697195994E-2) was 193 nM; with ACVR2B (compound concentrations: 100 nM and 1000 nM (sheet 'Samples'), CATDS: 4.1971231951758399E-2), 1090 nM; with CSNK1A1 (compound concentrations: 100 nM and 1000 nM (sheet 'Samples'), CATDS: 3.7842664233860401E-2) it was 1640 nM; in the experiment on CSNK1D (compound concentrations: 100 nM and 1000 nM (sheet 'Samples'), CATDS: 5.8055493904437101E-2), 418 nM; with CSNK1E (compound concentrations: 100 nM and 1000 nM (sheet 'Samples'), CATDS: 4.09740757969334E-2) it was 1190 nM; in the experiment with DDR1, 543 nM. Moreover, the potency estimated from few doses with DDR2 was 1050 nM; in the experiment on GAK (compound concentrations: 100 nM and 1000 nM (sheet 'Samples'), CATDS: 0.17328918321310699), 56.5 nM; with MAPK10 (CATDS: 0.12973795747386199), 87.1 nM; with MAPK14 (CATDS: 0.11490787983313), 106 nM; in the experiment with MAPK8, 1800 nM; in the experiment on MAPK9 (CATDS: 0.1157117766231), 105 nM. Further, the potency estimated from few doses in the experiment with MAPKAPK2 (compound concentrations: 100 nM and 1000 nM (sheet 'Samples'), CATDS: 0.100968971541066) is 132 nM; in the experiment on PKN3 (CATDS: 3.6917744645490899E-2) it was 1840 nM; in the experiment on PRKD2 (compound concentrations: 100 nM and 1000 nM (sheet 'Samples'), CATDS: 5.3704736783425001E-2), 511 nM; with PRKD3, 906 nM; in the experiment on RIPK2, 520 nM; in the experiment with TGFBR1 (compound concentrations: 100 nM and 1000 nM (sheet 'Samples'), CATDS: 4.4217762618850402E-2) it was 909 nM.
